# Results taken from PubChem BioAssay (NCI).
# Where “and” joins values, the source holds several entries; their conditions need not be identical. Equal values may be shown once. Compounds without any hit were thinned out: in the full panel of roughly 83,000, 20% have a hit.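 Compound tested at a single concentration for 48 hours in 96-well plates; a percent growth value below 10 was scored as active.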 Values without a mark were called inactive. Calls of active or inactive are those of the source. Where a SMILES comes first, the peptide text is derived from it.
# What was measured:
# Experiment in all cases: NCI-60 one-dose screen, 48 h (100 = growth as untreated, 0 = no growth, -100 = all killed)
# NCI-H23 lung = conditions: 10 µM unless noted
# NCI-H226 lung = conditions: 10 µM unless noted
# HOP-62 NSCLC = conditions: 10 µM unless noted
# 786-0 renal = conditions: 10 µM unless noted
# COLO 205 colon = conditions: 10 µM unless noted
# DU-145 prostate = conditions: 10 µM unless noted
# K-562 leukemia = conditions: 10 µM unless noted
# MALME-3M melanoma = conditions: 10 µM unless noted
# MDA-MB-231 breast = conditions: 10 µM unless noted
# RXF 393 renal = conditions: 10 µM unless noted
# SF-268 CNS = conditions: 10 µM unless noted
# SF-295 CNS = conditions: 10 µM unless noted
# SF-539 CNS = conditions: 10 µM unless noted
# M14 melanoma = conditions: 10 µM unless noted
# NCI-H522 lung = conditions: 10 µM
# UACC-257 melanoma = conditions: 10 µM unless noted
# NCI-H460 lung = conditions: 10 µM unless noted
# A549/ATCC NSCLC = conditions: 10 µM unless noted
# NCI-H322M lung = conditions: 10 µM unless noted
# HOP-92 NSCLC = conditions: 10 µM
SMILES,growth (NCI-H23 lung),growth (NCI-H226 lung),growth (HOP-62 NSCLC),growth (786-0 renal),growth (COLO 205 colon),growth (DU-145 prostate),growth (K-562 leukemia),growth (MALME-3M melanoma),growth (MDA-MB-231 breast),growth (RXF 393 renal),growth (SF-268 CNS),growth (SF-295 CNS),growth (SF-539 CNS),growth (M14 melanoma),growth (NCI-H522 lung),growth (UACC-257 melanoma),growth (NCI-H460 lung),growth (A549/ATCC NSCLC),growth (NCI-H322M lung) [%],growth (HOP-92 NSCLC) [%]
OC1COC(OCc2ccccc2)C(O)C1O (configuration not stated),106%,98.1%,101%,105%,115%,105%,97.9%,78.7%,109%,103%,106%,101%,105%,96.8%,,,,,,
O=C(CO)C(O)C(O)C(O)C(O)CO (configuration not stated),104% and 102%,96.2% and 101%,105%,105%,107% and 103%,110% and 109%,108% and 117%,109% and 117%,,119% and 117%,102% and 104%,105% and 102%,107% and 96.5%,103% and 96.2%,102% and 108%,93.9% and 95.8%,,,,
CN1CNC(=O)NC1,106% and 99.9%,98.4% and 86.1%,108% and 103%,108% and 112%,110% and 121%,118% and 106%,112% and 86%,120% and 96%,119% and 102%,102% and 106%,111% and 103%,96.5% and 104%,111% and 98.4%,97.2% and 106%,91.2% and 90%,111% and 86.9%,103% and 108%,110% and 93.8%,,
CC(C)NC(=O)N/C=C(\C#N)C(N)=O,92.7%,97.5%,88.2%,99%,103%,107%,116%,89.3%,111%,98.9%,101%,102%,97.9%,95.3%,87.2%,,91.1%,111%,,
Oc1ccc(Cc2ccccc2Cl)c(O)c1,89.5%,,91.9%,102%,106%,,91.5%,,71.7%,83.9%,,,93.9%,99.1%,94.7%,93.2%,,,86.5,
Cc1ccc(S(=O)(=O)c2ccccc2)cc1,54.5%,85.6%,44.2%,,18.4%,26.3%,23.2%,66.6%,50%,39.3%,47.9%,2.7% (active),28.7%,15.4%,,8.5% (active),,,,58.7
c1ccc2c(c1)OC1OC2Oc2ccccc21,98.3%,94.3%,98.8%,100%,107%,113%,96.1%,113%,114%,97.1%,99.3%,115%,106%,,87%,101%,,,,
Cc1cc(-c2cc(C)c(O)c(C)c2)cc(C)c1O,87.3%,96.2%,73.9%,,115%,104%,31.9%,75%,75.6%,63.5%,92.9%,86.1%,84.9%,71.6%,63.3%,92%,,,,
NC(Cc1c[nH]c2ccccc12)C(=O)O (configuration not stated),106% and 108%,90.6% and 103%,64.3% and 96.3%,69.5% and 99.7%,117% and 103%,103% and 113%,136% and 101%,118% and 96.3%,104% and 97.1%,91.4% and 103%,105% and 101%,99.4% and 102%,93.8% and 96.8%,93.2% and 98.4%,86% and 93.1%,66.9% and 94%,,113% and 97.8%,,75.5
CC1CCC2(OC1)OC1CC3C4CC=C5CC(O)CCC5(C)C4CCC3(C)C1C2C (configuration not stated),104%,92.2%,66.6%,,111%,107%,97.3%,120%,100%,,89.6%,119%,91.2%,102%,103%,-3.06% (active),,,,
Cl,97.5%,105%,,104%,115%,119%,,116%,115%,117%,116%,99.2%,111%,107%,,105%,,,,
O=C1c2c(O)ccc(O)c2C(=O)c2c(NCCNCCO)ccc(NCCNCCO)c21,-59% (active) and -79.5% (active),-55.7% (active) and -60.1% (active),-53.4% (active) and -65.5% (active),-15.8% (active) and -50.5% (active),-69.5% (active) and -74.4% (active),-36.8% (active) and -51.3% (active),-5.45% (active) and -77.6% (active),-64.6% (active) and -88.2% (active),-84.3% (active) and -77.3% (active),-86.4% (active) and -68.9% (active),-73% (active) and -80% (active),-37.8% (active) and -39.6% (active),-38.4% (active) and -84% (active),-79.7% (active) and -97.7% (active),-91.7% (active) and -66.8% (active),-4.02% (active) and -47.7% (active),-57% (active) and -52.8% (active),,,
CC1=C/C(O)CC(=O)Cc2nc(co2)C(=O)N2CCC=C2C(=O)OC(C(C)C)C(C)/C=C\C(=O)NC/C=C\1 (configuration not stated),78.7%,82.9%,,2.53% (active),74.3%,90.7%,48.4%,125%,98.6%,93.6%,93.3%,101%,104%,15.4%,21.8%,75.4%,102%,83%,,
O=C(O)/C=C\C(=O)Nc1cccc2ccccc12,106% and 91.4%,90.6% and 107%,96% and 104%,113% and 111%,95.4% and 108%,109% and 123%,110% and 94%,116% and 119%,85.1% and 107%,113% and 132%,78.6% and 107%,117% and 104%,89.2% and 110%,99.6% and 96.8%,79.3% and 100%,95.1% and 101%,,99.9% and 105%,,115
CCN(CCNS(C)(=O)=O)c1ccc(N)c(C)c1,99.2% and 85.9%,92.9% and 82.7%,106% and 111%,89% and 95.7%,69.6% and 107%,70.4% and 123%,27.9% and 95.5%,93.6% and 119%,109% and 97.4%,72.4% and 78.3%,93.3% and 94.9%,103% and 116%,113% and 105%,108% and 98.6%,-70.5% (active),89.7%,107% and 99.7%,,,
CCc1cc(C)cc(O)c1,107%,99.4%,106%,104%,116%,122%,100%,112%,112%,94.4%,124%,116%,128%,103%,90.1%,96.1%,,,,91.7
Nc1cc(N)c(N)cc1N,-66% (active),93.9%,58.3%,51.7%,95.7%,109%,9.58% (active),62%,89.6%,51.3%,74.2%,87.8%,-3.2% (active),,-80.9% (active),-46.4% (active),,88.1%,,115
CCCCCCCCCCCCCCCc1ccc(N)c(OC2OC(CO)C(O)C(O)C2O)c1 (configuration not stated),80.9%,96.4%,73.9%,81.7%,,119%,83.4%,22.5%,70%,,99%,92.2%,93.4%,82.5%,-63.5% (active),51.5%,,86%,,82
NC(Cc1ccccc1)C(=O)NC(Cc1ccccc1)C(=O)O (stereo not drawn) (H-Phe-Phe-OH; configuration not given here),97.1% and 105%,95.6% and 93%,91.1% and 100%,111% and 104%,107% and 110%,111% and 106%,97.9% and 114%,99.4%,115% and 108%,105%,101% and 106%,107% and 99.4%,101% and 92.6%,103% and 97.1%,87.3% and 99.4%,88.2% and 92.8%,,,,
O=C1C=C(Nc2ccccc2)c2ccccc2C1=O,23% and 66.1%,66.4% and 83.4%,19.1% and 123%,99.8% and 99.3%,108% and 91.9%,21.2% and 97.3%,54.7% and 98.7%,70.1% and 71%,69.1% and 59.7%,96.7%,80.3% and 92.8%,61.1% and 105%,44.4% and 105%,47% and 107%,76.8% and 86.6%,88.7% and 97.9%,,,,
